Measured values reported in PubChem BioAssay AID651640 (Broad Institute, 2012).
The whole screen tested about 350,000 compounds, of which about 6,000 (1.7%) were called active. Another 5% or so got no clear call; they are omitted. Rule as the data show it: active = CPE inhibition above about 20% (passing the limit was not always enough); inconclusive = no clear call, values can overlap the other calls; tested in BHK-21 cells. The sample as a whole holds a higher share of actives than the screen did.

Assay: inhibitors of DENV2 cytopathic effect, primary screen, cell-based, plate reader, single concentration (AID 651640);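 also: 0% = median of neutral control wells and 100% = median of positive control wells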
Details: DENV2-infected cells, cytopathic effect rescue, at 9.99 µM, active compounds read high

SMILES	CPE inhibition
COc1ccc2c3c(n(C)c2c1)[C@H](CO)N(C(=O)C1CCCC1)CC31CCN(C(=O)c2ccncc2)CC1	4.15% (inactive)
O=C(NCCc1c[nH]c2ccccc12)c1cccc(Br)c1	0.922% (inactive)
Cc1noc(C)c1NC(=O)Nc1ccc2c(c1)C(=O)N([C@H](C)CO)C[C@@H](C)[C@H](CN(C)S(=O)(=O)c1ccc(Cl)cc1)OCCCC[C@H](C)O2	-4.55% (inactive)
C[C@H](CO)N1C[C@H](C)[C@@H](CN(C)C(=O)c2ccncc2)Oc2ncc(-c3ccncc3)cc2C1=O	0.501% (inactive)
CO[C@@H]1CN(C)C(=O)c2ccc(NC(=O)NC(C)C)cc2OC[C@@H](C)N(C(=O)NC(C)C)C[C@H]1C	9.11% (inactive)
COc1ccc(N(C(=O)c2cccnc2)S(=O)(=O)c2ccc(OC)c(OC)c2)cc1	29.9% (active)
CCOC(=O)c1c(NC(=O)Cn2nc(C(F)(F)F)cc2C)sc2c1CCC2	-2.63% (inactive)
CO[C@H]1CN(C)C(=O)c2cc(NS(=O)(=O)c3ccc(C)cc3)ccc2OC[C@H](C)NC[C@H]1C	-0.879% (inactive)
O=C(NC(=S)Nc1ccc(Br)cc1F)C1CCCCC1	-4% (inactive)
C[C@H](CO)N1C[C@H](C)[C@H](CN(C)S(C)(=O)=O)Oc2ncc(C3=CCCC3)cc2C1=O	32.1% (active)
CCCNC(=O)[C@@H]1[C@@H](CO)[C@@H]2Cn3c(cccc3=O)[C@H]1N2C(=O)C1CC1	-2.53% (inactive)
C[C@H](CO)N1C[C@H](C)[C@@H](CN(C)C(=O)Nc2ccc3c(c2)OCO3)OCCCC[C@H](C)Oc2ccc(NC(=O)Nc3ccc4c(c3)OCO4)cc2C1=O	0.76% (inactive)
C[C@@H](NC(=O)C[C@@H]1C[C@@H]2c3cc(NC(=O)c4cccnc4)ccc3O[C@@H]2[C@H](CO)O1)c1ccccc1	-1.39% (inactive)
CC(C)C#Cc1ccc2c(c1)O[C@@H](CN(C)C(=O)Nc1ccccc1)[C@H](C)CN([C@H](C)CO)S2(=O)=O	-2.16% (inactive)
Cc1cc(C)cc(NC(=O)NC2CCN(CC(=O)Nc3cccc(Cl)c3C)CC2)c1	-4.01% (inactive)
C[C@@H]1CN([C@@H](C)CO)S(=O)(=O)c2ccc(-c3cccc(C(=O)N(C)C)c3)cc2O[C@@H]1CN(C)C	-3.85% (inactive)
N#Cc1ccc(-c2ccc([C@@H]3[C@H]4CNC[C@@H]3N4Cc3cc(F)ccc3F)cc2)cc1	-0.209% (inactive)
C[C@@H]1CN([C@H](C)CO)C(=O)c2cc(NC(=O)c3ccncc3)ccc2O[C@H]1CN(C)Cc1ccc(Oc2ccccc2)cc1	-0.0445% (inactive)
C[C@@H]1CN([C@@H](C)CO)C(=O)c2cc(NC(=O)Nc3ccc(C(F)(F)F)cc3)ccc2O[C@@H](C)CCCCO[C@H]1CN(C)C(=O)c1ccccc1	25.6% (active)
N#C[C@@H]1[C@@H](c2ccc(C3=CCCC3)cc2)[C@@H](CO)N1C(=O)C1CCCC1	-3.68% (inactive)
Cc1ccc(S(=O)(=O)N[C@H]2CC[C@H](CC(=O)NCc3ccccc3F)O[C@@H]2CO)cc1	23.7% (active)
CCCNC(=O)N1[C@H](C#N)[C@@H](c2ccccc2C2=CCCCC2)[C@@H]1CO	-2.61% (inactive)
C[C@@H]1CN([C@@H](C)CO)C(=O)Cc2cc(NC(=O)Nc3ccc(F)cc3)ccc2O[C@@H]1CN(C)S(=O)(=O)c1ccccc1	76.2% (active)
CO[C@H]1CN(C)C(=O)c2ccc(NC(=O)c3nc4ccccc4s3)cc2OC[C@@H](C)N(Cc2cncnc2)C[C@H]1C	-2.74% (inactive)
